# Data: PubChem BioAssay (NCATS)
# Records with an inconclusive call do not appear. Unmarked numbers belong to inactive results. The source made the active and inactive calls. Calls follow the shape of the dose curve; as a rule, active = well fitted inhibition curve with a large enough effect; inconclusive = small, poorly fitted or top-dose-only effect; inactive = flat fitted curve, though single readings scatter.
# Test system: CP329
# Assay: qHTS profiling for inhibitors of Plasmodium falciparum proliferation (AID 504749); also: nearly all actives have a fitted effect of over 60% in size;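 as to activity, negative = inhibition: 0% = DMSO vehicle and full inhibition = artemisinin control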
# Settings: P. falciparum in erythrocytes, SYBR Green DNA, 72 h; series mostly up to 28.7 µM; activity, negative = inhibition: at the top concentration
# How it was run: (§1)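 Each compound contacts P. falciparum-infected red blood cells for 72 h at 37 C; lysis buffer (Tris, EDTA, saponin, Triton X, SYBR Green I) is added and fluorescence measured next morning; values normalized to controls.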
# Potency is read from the fitted curve at half-maximal effect.
row,SMILES,"activity, negative = inhibition [%]"
1,CN(C)CCCN1c2ccccc2CCc2ccc(Cl)cc21,-22
2,CC(C)NCC(O)c1ccc(O)c(O)c1 (stereo not given),10.6
3,CNCCCC12CCC(c3ccccc31)c1ccccc12,-12.7
4,CC(=O)OCC(CCn1cnc2cnc(N)nc21)COC(C)=O,-2.41

# Test system: CP335
# Assay: as above
# Settings: P. falciparum in erythrocytes, SYBR Green DNA, 72 h; series mostly up to 28.7 µM; activity, negative = inhibition: at the top concentration
# How it was run: as §1
SMILES,"activity, negative = inhibition",Potency
COC(=O)Nc1nc2ccc(C(=O)c3cccs3)cc2[nH]1,-2.74%,
Clc1ccccc1C(c1ccccc1)(c1ccccc1)n1ccnc1,,1.28 µM (active)
Cc1cn([C@H]2C=C[C@@H](CO)O2)c(=O)[nH]c1=O,1.29%,
CCOC(=O)c1ncn2c1CN(C)C(=O)c1cc(F)ccc1-2,3.74%,
CCCCc1oc2ccccc2c1C(=O)c1cc(I)c(OCCN(CC)CC)c(I)c1,,9.53 µM (active)
CC#C[C@]1(O)CC[C@H]2[C@@H]3CCC4=CC(=O)CCC4=C3[C@@H](c3ccc(N(C)C)cc3)C[C@@]21C,,13.5 µM (active)
CN(C)CCOC(c1ccccc1)c1ccccc1,12.7%,
O=C1c2c(O)ccc(O)c2C(=O)c2c(NCCNCCO)ccc(NCCNCCO)c21,,2.87 µM (active)
O=C(c1ccc(OCCN2CCCCC2)cc1)c1c(-c2ccc(O)cc2)sc2cc(O)ccc12,,6.75 µM (active)
Nc1nc2c(ncn2COC(CO)CO)c(=O)[nH]1,7.62% [at 12.8 µM],
O=C(Nc1ccc([N+](=O)[O-])cc1Cl)c1cc(Cl)ccc1O,,1.51 µM (active)
OCCN1CCN(CCCN2c3ccccc3Sc3ccc(C(F)(F)F)cc32)CC1,,4.26 µM (active)
COc1nc(C)nc(Cl)c1NC1=NCCN1,3.07% [at 12.8 µM],
CC(C)(Oc1ccc(C2CC2(Cl)Cl)cc1)C(=O)O (stereo not given),6.09%,
CC[C@@]1(O)C(=O)OCc2c1cc1n(c2=O)Cc2cc3c(CN(C)C)c(O)ccc3nc2-1,,4.78 µM (active)
CN(C)C(=N)N=C(N)N,3.41% [at 12.8 µM],
CC12CC3CC(C)(C1)CC(N)(C3)C2,4.18%,
CC(C)NCC(O)c1ccc(O)c(O)c1 (stereo not given),0.911%,
CNCCCC12CCC(c3ccccc31)c1ccccc12,-18.5%,
CC(=O)OCC(CCn1cnc2cnc(N)nc21)COC(C)=O,3.27%,
CCOC(=O)Nc1ccc(NCc2ccc(F)cc2)nc1N,,6.01 µM (active)

# Test system: DFO2036
# Assay: as above
# Settings: P. falciparum in erythrocytes, SYBR Green DNA, 72 h; series mostly up to 28.7 µM; activity, negative = inhibition: at the top concentration
# How it was run: as §1
SMILES,"activity, negative = inhibition",Potency
COC(=O)Nc1nc2ccc(C(=O)c3cccs3)cc2[nH]1,9.03%,
Clc1ccccc1C(c1ccccc1)(c1ccccc1)n1ccnc1,,0.708 µM (active)
Cc1cn([C@H]2C=C[C@@H](CO)O2)c(=O)[nH]c1=O,11.8%,
CCOC(=O)c1ncn2c1CN(C)C(=O)c1cc(F)ccc1-2,11.1%,
CCC1(c2ccccc2)C(=O)NCNC1=O,5.98%,
CN(C)CCC=C1c2ccccc2C=Cc2ccccc21,-13.4%,
CN(C)CCOC(c1ccccc1)c1ccccc1,18.6%,
O=C1c2c(O)ccc(O)c2C(=O)c2c(NCCNCCO)ccc(NCCNCCO)c21,,2.51 µM (active)
O=c1[nH]cc(F)c(=O)[nH]1,-21.5%,
Nc1nc2c(ncn2COC(CO)CO)c(=O)[nH]1,-0.218% [at 12.8 µM],
COc1ccc(CCN(C)CCCC(C#N)(c2ccc(OC)c(OC)c2)C(C)C)cc1OC (stereo not given),1.81%,
CN1CCC(=C2c3ccccc3CC(=O)c3sccc32)CC1,-25.7%,
OCCN1CCN(CCCN2c3ccccc3Sc3ccc(C(F)(F)F)cc32)CC1,,7.08 µM (active)
Clc1ccc(C(c2ccccc2Cl)C(Cl)Cl)cc1 (stereo not given),-12.2%,
COc1nc(C)nc(Cl)c1NC1=NCCN1,2.6% [at 12.8 µM],
CC(COc1ccccc1)N(CCCl)Cc1ccccc1 (stereo not given),-14.3%,
CC(C)(Oc1ccc(C2CC2(Cl)Cl)cc1)C(=O)O (stereo not given),-0.294%,
NC12CC3CC(CC(C3)C1)C2,9.39%,
CC[C@@]1(O)C(=O)OCc2c1cc1n(c2=O)Cc2cc3c(CN(C)C)c(O)ccc3nc2-1,,5.62 µM (active)
COc1ccccc1OCCNCC(O)COc1cccc2[nH]c3ccccc3c12 (stereo not given),,14.1 µM (active)
CN(C)C(=N)N=C(N)N,13.5% [at 12.8 µM],
CC12CC3CC(C)(C1)CC(N)(C3)C2,15%,
CN(C)CCCN1c2ccccc2CCc2ccc(Cl)cc21,-13.4%,
CC(C)NCC(O)c1ccc(O)c(O)c1 (stereo not given),2.87%,
CNCCCC12CCC(c3ccccc31)c1ccccc12,-17.4%,
CC(=O)OCC(CCn1cnc2cnc(N)nc21)COC(C)=O,-9.01%,

# Test system: DIV14
# Assay: as above
# Settings: P. falciparum in erythrocytes, SYBR Green DNA, 72 h; series mostly up to 28.7 µM; activity, negative = inhibition: at the top concentration
# How it was run: as §1
SMILES,Potency,"activity, negative = inhibition"
Clc1ccccc1C(c1ccccc1)(c1ccccc1)n1ccnc1,0.455 µM (active),
Cc1cn([C@H]2C=C[C@@H](CO)O2)c(=O)[nH]c1=O,,8.81%
CCOC(=O)c1ncn2c1CN(C)C(=O)c1cc(F)ccc1-2,,-3.27%
CCC1(c2ccccc2)C(=O)NCNC1=O,,-6.92%
CN(C)CCC=C1c2ccccc2C=Cc2ccccc21,2.39 µM (active),
CCCCc1oc2ccccc2c1C(=O)c1cc(I)c(OCCN(CC)CC)c(I)c1,7.57 µM (active),
CC#C[C@]1(O)CC[C@H]2[C@@H]3CCC4=CC(=O)CCC4=C3[C@@H](c3ccc(N(C)C)cc3)C[C@@]21C,12 µM (active),
O=C1c2c(O)ccc(O)c2C(=O)c2c(NCCNCCO)ccc(NCCNCCO)c21,4.55 µM (active),
O=C(c1ccc(OCCN2CCCCC2)cc1)c1c(-c2ccc(O)cc2)sc2cc(O)ccc12,12 µM (active),
O=c1c(O)c(-c2ccc(O)c(O)c2)oc2cc(O)cc(O)c12,15.1 µM (active),
Nc1nc2c(ncn2COC(CO)CO)c(=O)[nH]1,,-7.05% [at 12.8 µM]
COc1ccc(CCN(C)CCCC(C#N)(c2ccc(OC)c(OC)c2)C(C)C)cc1OC (stereo not given),,0.316%
CN1CCC(=C2c3ccccc3CC(=O)c3sccc32)CC1,5.36 µM (active),
O=C(Nc1ccc([N+](=O)[O-])cc1Cl)c1cc(Cl)ccc1O,1.07 µM (active),
OCCN1CCN(CCCN2c3ccccc3Sc3ccc(C(F)(F)F)cc32)CC1,6.75 µM (active),
COc1nc(C)nc(Cl)c1NC1=NCCN1,,-4.63% [at 12.8 µM]
Cn1ccc2cc3c(cc21)CCN3C(=O)Nc1cccnc1,12 µM (active),
CC1(CN2CCC(n3c(=O)[nH]c4ccccc43)CC2)OCc2ccccc2-n2cccc21 (stereo not given),9.53 µM (active),
CC(C)(Oc1ccc(C2CC2(Cl)Cl)cc1)C(=O)O (stereo not given),,6.08%
NC12CC3CC(CC(C3)C1)C2,,-0.14%
COc1ccccc1OCCNCC(O)COc1cccc2[nH]c3ccccc3c12 (stereo not given),13.5 µM (active),
CN(C)CCCN1c2ccccc2CCc2ccc(Cl)cc21,1.51 µM (active),
CC(=O)OCC(CCn1cnc2cnc(N)nc21)COC(C)=O,,0.0134%
CCOC(=O)Nc1ccc(NCc2ccc(F)cc2)nc1N,15.1 µM (active),
